# Activity calls are given as the source filed them. How the source made its calls: active means hit-call score of the fitted dose curve at least 0.9, where 1 is the maximum; inactive means score below 0.9.
# Read-out: Human Leukocyte Antigen - DR isotype (HLADR), HLA-DRA (gene 3122)
# Experiment: BSK_BE3C_HLADR: BioMAP Diversity Plus: BE3C Assay for Human Leukocyte Antigen - DR isotype (HLADR) Biomarker Activity (AID 2283032)
# Settings: primary human bronchial epithelial cells; actives raise or lower the signal
# How it was run: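 Primary human bronchial epithelial cells (BE3C); 24 h chemical exposure; HLA-DR by ELISA; bidirectional curve fit vs DMSO baseline.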
SMILES,AC50,outcome
CCCCCCCCCCCCN1CCCC1=O,26.2 µM (active),–
CCCOC(=O)c1ccc(O)cc1,–,inactive
CC(=O)NC1(c2cccc(F)c2)CCN(CC[C@@]2(c3ccc(Cl)c(Cl)c3)CN(c3ccccc3)C(=O)CO2)CC1,24.5 µM (active),–
CCc1nn(C2CCCCC2)c2cc(C3(C#N)CCC(C(=O)O)CC3)ccc12 (stereo not given),31 µM (active),–
ClC1=C(Cl)C(Cl)(Cl)C(Cl)=C1Cl,6.39 µM (active),–
C[C@@H]1C[C@H]2[C@@H]3CCC4=CC(=O)C=C[C@]4(C)[C@@]3(F)[C@@H](O)C[C@]2(C)[C@@]1(O)C(=O)COP(=O)(O)O,–,inactive
CCCCCCCCC(=O)O,–,inactive
NC(=O)N1C(=O)C(C(=O)c2cc(Cl)cs2)c2cc(F)c(Cl)cc21 (stereo not given),2.85 µM (active),–
CC(C)(C)CC(C)(C)c1ccc(O)c(-n2nc3ccccc3n2)c1,–,inactive
c1ccc2c(c1)ccc1ccccc12,–,inactive
CN1CCC[C@H]1c1cccnc1,–,inactive
CCOC(=O)CC(O)(CC(=O)OCC)C(=O)OCC,–,inactive
O=c1c(-c2ccc(O)cc2)coc2cc(O)ccc12,–,inactive
CCCCCCCCCCCCCC[N+](C)(C)C,3.18 µM (active),–
CCCCCCCCOC(=O)CCCCCCCCC(=O)OCCCCCCCC,–,inactive
OC1CCCCC1,–,inactive
CCc1ccc(CCOc2ccc(CC3SC(=O)NC3=O)cc2)nc1 (stereo not given),–,inactive
COCC(C)OCC(C)O (stereo not given),–,inactive
N#C[C@@H]1CC(F)(F)CN1C(=O)CNC1CC2CCC(C1)N2c1ncccn1 (stereo not given in full),–,inactive
CCCCCCCCCCCCCCCS(=O)(=O)Oc1ccccc1,–,inactive
